Measured values: PubChem BioAssay AID540355 (National Center for Advancing Translational Sciences (NCATS), 2011)
The list shows a part of the results. Results filed as inconclusive are left out. Activity calls are given as the source filed them. Calls come from the whole dose curve; as a rule, active = well fitted inhibition curve with a large enough effect; inconclusive = small, poorly fitted or top-dose-only effect; inactive = no such curve, though single readings can be large or run the other way.

target: 4'-phosphopantetheinyl transferase Sfp (Bacillus subtilis (strain 168)) (UniProt P39135); experiment: Gel-Based Assay for Inhibitos of Bacillus subtilis Sfp phosphopantetheinyl transferase (PPTase): Chemistry Optimization Followup; details: purified Sfp PPTase, gel-based product detection; series mostly up to 250 µM; activity change, negative = inhibition: at the top concentration
Sequence (P39135 whole entry, looked up): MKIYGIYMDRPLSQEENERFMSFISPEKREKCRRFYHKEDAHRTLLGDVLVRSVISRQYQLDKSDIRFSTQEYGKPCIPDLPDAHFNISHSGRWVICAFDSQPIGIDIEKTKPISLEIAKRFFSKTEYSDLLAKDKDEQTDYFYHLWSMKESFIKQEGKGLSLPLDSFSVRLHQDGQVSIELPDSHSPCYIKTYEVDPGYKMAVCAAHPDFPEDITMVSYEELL
Description: The covalent attachment of a phosphopantetheinyl (4'-PP) arm to a variety of synthases and other proteins is a key posttranslational protein modification. The 4'-PP is installed on the proteins post-translationally from coenzyme A (CoA) on a conserved serine residue by action of phosphopantetheinyl transferase (PPTase) enzymes. Phosphopantetheinylation is essential for synthase activity, and removal of the PPTase gene precludes natural product synthesis in microorganisms, or in the case of fatty acid biosynthesis, renders the organism unviable. PPTase enzymes belong to a distinct structural superfamily. Within bacteria, these enzymes are grouped into two classes based upon primary structure, the AcpS-Type and Sfp-Type PPTases.
Sfp-type PPTases, corresponding to an activator of surfactin production in Bacillus subtilis, are responsible for modifying type I polyketide and nonribosomal peptide synthases of prokaryotes. Sfp-type PPTases are responsible for the activation of a variety of pathogen-associated virulence factors. Among these compounds are toxins such as mycolactone from Mycobacterium ulcerans, siderophores such as vibriobactin from Vibrio cholerae or mycobactin from Mycobacterium tuberculosis, as well as the mycolic acids which form the waxy cell wall of Mycobacteria. The biosyntheses of these natural products are considered attractive targets for drug design.
In this assay, compounds were evaluated by monitoring of fluorescence transfer to whole carrier protein substrates via polyacrylamide gel electrophoresis. See Yasgar, et al. (PMID: 20094656) for further details on assay. This assay was used to evaluate follow-up compounds from the primary screen (AID: 1490).
NIH Chemical Genomics Center [NCGC]
NIH Molecular Libraries Probe Centers Network [MLPCN]
Assay Submitter (PI): Michael Burkart, University of California, San Diego
A DMSO solution of confirmed hits (0.5 microL) was added to a 1.33X enzyme solution (15 microL, containing 26.6 nM Sfp, 66 mM HEPES, 13.3 mM MgCl2, 0.0133% NP-40, 0.133% BSA, pH 7.6). After a 10 minute incubation, the enzymatic reaction was initiated by the addition of 4 X substrate solution (4 microL, containing 50 microM Rhodamine CoA and 50 microM apo-Actinorhodin-ACP). The reactions were terminated after a 30 minute incubation at room temperature by the addition of 2X quench solution (20 microL, containing 4 M Urea, 25 mM EDTA, 0.004% phenol red, pH 8.0). Samples were separated under native conditions on a 20% polyacrylamide gel using standard Laemmli conditions. Following the run, gels were imaged with a Chemi-Doc Plus imager (Bio-Rad, Hercules, CA) and band intensity quantified using the ImageJ software package. Pixel density values were normalized to control wells (SCH202676) and fit with the 4-parameter Hill equation using in-house tools.

| Structure (SMILES) | activity change, negative = inhibition | Potency |
| --- | --- | --- |
| COc1cccc(NC(=S)N2CCN(c3ccc(Cl)cc3Cl)CC2)n1 | 44.2% (inactive) | – |
| Cc1ccc(N2CCN(C(=S)Nc3cc(C)ccn3)CC2)cc1 | – | 3.16 µM (active) |
| COc1ccnc(NC(=S)N2CCN(c3ncc(C(F)(F)F)cc3Cl)CC2)c1 | – | 3.02 µM (active) |
| Cc1cc(C)nc(NC(=S)N2CCN(c3cccc(C#N)c3)CC2)c1 | – | 10 µM (active) |
| Cc1cc(C)nc(NC(=S)N2CCN(c3ccc4nonc4c3)CC2)c1 | – | 10 µM (active) |
| Cc1cc(C)nc(NC(=S)N2CCN(c3ccc(Cl)cc3C(F)(F)F)CC2)c1 | – | 6.75 µM (active) |
| Cc1cc(C)nc(NC(=S)N2CCN(c3cccc(C(F)(F)F)c3)CC2)c1 | – | 1.58 µM (active) |
| COc1cccc(NC(=S)N2CCN(c3ccccc3C(F)(F)F)CC2)n1 | 61.4% (inactive) | – |
| FC(F)(F)c1cccc(N2CCN(C(=S)Nc3ccncc3)CC2)c1 | 5.42% (inactive) | – |
